Screening data deposited in PubChem BioAssay by The Scripps Research Institute Molecular Screening Center.
Compounds with a hit are over-represented: about 4.8% of the library has one in this group of screens.
hgDAF12 agonist – agonists of H. glycines DAF-12 nuclear receptor; activation, % at 6.8 µM; HEK293 GAL4-hgDAF12 UAS-luciferase reporter, agonist luminescence; normalized to butyrate control; 370,000 compounds, 1.8% hits;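 active = activation above a cutoff set at the mean of all screened compounds plus 3 SD, cut at about 10% in these data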
SMARCA2 activ – SMARCA2 function activation, primary screen; MG213 cells, MMTV-luciferase reporter, dexamethasone, overnight; activation, % at 9.1 µM; 370,000 compounds, 1% hits; AID 652017; in the data active = activation above about 7.8%
DAX1 inh-1 – inhibits human nuclear receptor DAX1; P51843; HEK293 Gal4-DAX1 luciferase reporter, luminescence; inhibition, % at 6.75 µM; 340,000 compounds, 0.99% hits; AID 504766;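 active = inhibition above the mean over all tested compounds plus 3 SD, cut at about 4.2% in these data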;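 note: inhibition shows as a rise in luminescence from relieved DAX1 repression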
Target sequence (P51843 207-470 limits assumed): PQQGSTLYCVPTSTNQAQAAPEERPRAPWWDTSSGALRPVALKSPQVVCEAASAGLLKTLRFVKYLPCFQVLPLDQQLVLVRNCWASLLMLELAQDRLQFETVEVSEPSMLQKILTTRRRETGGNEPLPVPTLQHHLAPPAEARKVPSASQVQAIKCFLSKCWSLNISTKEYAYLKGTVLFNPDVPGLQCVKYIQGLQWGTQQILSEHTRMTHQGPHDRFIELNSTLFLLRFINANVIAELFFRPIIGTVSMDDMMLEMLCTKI
DAX1 inh-2 – DAX1 (NR0B1) inhibition, primary screen. HEK293T StAR-luciferase reporter, SF-1/DAX-1 repression relief. inhibition, % at 6.8 µM. 370,000 compounds, 1.1% hits;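 active = inhibition above the mean over all tested compounds plus 3 SD, cut at about 3.6% in these data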;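 note: higher inhibition means more luminescence from relief of DAX-1 repression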
ssDAF-12 act – S. stercoralis DAF-12 activation, primary screen; HEK293 ssDAF-12/GRIP1 lit1-tk-luc reporter, luminescence; % of 3 µM dafachronic acid response; activation, % at 6.8 µM; 370,000 compounds, 1% hits;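 active = activation above the mean over all tested compounds plus 3 SD, cut at about 0.9% in these data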
hcDAF-12 act – activates DAF-12 receptor from parasite H. contortus. HEK293 hcDAF-12 lit1-tk-luc reporter, luminescence; 0% DMSO, 100% Δ7-dafachronic acid. activation, % at 6.8 µM. 370,000 compounds, 1.4% hits. AID 652067;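 active = activation above the mean of all tested compounds plus 3 SD, cut at about 5.5% in these data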
SMARCA2 conf – SMARCA2 activation, confirmation screen. activation, % at 9.1 µM. shares compounds with SMARCA2 activ. MG213 cells, MMTV-luciferase with dexamethasone, luminescence, overnight; MG213 cells expressing E1A, Rb sequestered; DMSO wells 0%, reference activator 100%. AID 652260. 3,500 compounds, 30% hits;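 active = activation above its plate's cutoff, the mean activation of tested wells plus 3 SD, cut at about 7.9% in these data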
GAL4-VP16 Luc – counter-screen for SMARCA2 activators: GAL4-VP16 luciferase reporter activation; shares compounds with SMARCA2 activ; HEK293 GAL4-VP16 pG5luc reporter, luciferase luminescence; scaled: DMSO wells 0%, SAHA wells 100%; activation, % at 9.1 µM; 3,500 compounds, 41% hits; AID 686939;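 active = activation above the solvent-only control well mean plus 3 SD, averaged across control plates, cut at about 5.2% in these data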
Numbers stand for hits.

What do the screens show for `Cc1ccsc1/C=C1/SC(N2CC(C)OC(C)C2)=NC1=O` (stereo unspecified)?
hgDAF12 agonist: inactive; SMARCA2 activ: 10.6; DAX1 inh-1: inactive; DAX1 inh-2: inactive; ssDAF-12 act: inactive; hcDAF-12 act: inactive; SMARCA2 conf: inactive; GAL4-VP16 Luc: inactive

How did C=CC[C@H](CC(=O)NCCO)C(=O)N[C@@H](C)COC(=O)[C@H](CC=C)CC(=O)OC(C)(C)C do in these assays?
hgDAF12 agonist: inactive; SMARCA2 activ: inactive; DAX1 inh-1: inactive; DAX1 inh-2: inactive; ssDAF-12 act: inactive; hcDAF-12 act: inactive

What do the screens show for `Cc1ccc2cc(CCNC(=O)c3cccs3)c(=O)[nH]c2c1`?
hgDAF12 agonist: inactive; SMARCA2 activ: 8.1; DAX1 inh-1: inactive; DAX1 inh-2: inactive; ssDAF-12 act: inactive; hcDAF-12 act: inactive; SMARCA2 conf: inactive; GAL4-VP16 Luc: 8.3

What do the screens show for `COc1ccc(C2=Nn3c(nnc3-c3ccccc3OC)SC2)cc1OC`?
hgDAF12 agonist: inactive; SMARCA2 activ: 16; DAX1 inh-1: inactive; DAX1 inh-2: inactive; ssDAF-12 act: inactive; hcDAF-12 act: inactive; SMARCA2 conf: 16; GAL4-VP16 Luc: 12

How did COc1cccc(-n2c(CN3CCN(c4ccccn4)CC3)nc3ccc([N+](=O)[O-])cc3c2=O)c1 do in these assays?
hgDAF12 agonist: inactive; SMARCA2 activ: inactive; DAX1 inh-1: inactive; DAX1 inh-2: inactive; ssDAF-12 act: inactive; hcDAF-12 act: inactive

Results for COc1cc(SC)ccc1C(=O)Nc1ccc(C)cc1C ?
hgDAF12 agonist: inactive; SMARCA2 activ: 8.1; DAX1 inh-1: inactive; DAX1 inh-2: inactive; ssDAF-12 act: inactive; hcDAF-12 act: inactive; SMARCA2 conf: 13; GAL4-VP16 Luc: 14

How did N/C(Cc1cccs1)=N\OC(=O)COc1ccc(Br)cc1Cl do in these assays?
hgDAF12 agonist: inactive; SMARCA2 activ: inactive; DAX1 inh-1: inactive; DAX1 inh-2: inactive; ssDAF-12 act: inactive; hcDAF-12 act: inactive

What do the screens show for `O=C(c1ccccc1)c1cc(F)c(N2CCOCC2)cc1Cl`?
hgDAF12 agonist: inactive; SMARCA2 activ: inactive; DAX1 inh-1: inactive; DAX1 inh-2: inactive; ssDAF-12 act: inactive; hcDAF-12 act: inactive

What do the screens show for `Cc1c(C)c2ccc(OC(C)C(=O)NCCN3CCOCC3)c(C)c2oc1=O` (stereo unspecified)?
hgDAF12 agonist: inactive; SMARCA2 activ: inactive; DAX1 inh-1: inactive; DAX1 inh-2: inactive; ssDAF-12 act: inactive; hcDAF-12 act: inactive

How did C=CCNC(=O)N1CCC(c2nc3ccc(Cl)cc3[nH]2)CC1 do in these assays?
hgDAF12 agonist: inactive; SMARCA2 activ: 9.7; DAX1 inh-2: inactive; ssDAF-12 act: inactive; hcDAF-12 act: inactive; SMARCA2 conf: inactive; GAL4-VP16 Luc: inactive

Results for CC1(C)CC(NC(=O)c2cc(Cl)ccc2Cl)CC(C)(C)N1 ?
hgDAF12 agonist: inactive; SMARCA2 activ: 10.4; DAX1 inh-1: inactive; DAX1 inh-2: inactive; ssDAF-12 act: inactive; hcDAF-12 act: inactive; SMARCA2 conf: inactive; GAL4-VP16 Luc: inactive

Results for COc1ccc(-c2cnc3c(NC=O)cc(-c4cccc(NS(C)(=O)=O)c4)cn23)cc1OC ?
hgDAF12 agonist: inactive; SMARCA2 activ: 36; DAX1 inh-2: inactive; ssDAF-12 act: inactive; hcDAF-12 act: inactive; SMARCA2 conf: 36; GAL4-VP16 Luc: 7.8

How did Cc1nc2nc(C)c(NS(=O)(=O)c3ccc4c(c3)CCCC4)c(=O)n2[nH]1 do in these assays?
hgDAF12 agonist: inactive; SMARCA2 activ: 8.9; DAX1 inh-1: inactive; DAX1 inh-2: inactive; ssDAF-12 act: inactive; hcDAF-12 act: inactive; SMARCA2 conf: inactive; GAL4-VP16 Luc: inactive

How did CC(O)CN=c1cc(-c2ccccc2)oc2ccc(Cl)cc12 (stereo unspecified) do in these assays?
hgDAF12 agonist: 11; SMARCA2 activ: 8.4; DAX1 inh-1: inactive; DAX1 inh-2: inactive; ssDAF-12 act: inactive; hcDAF-12 act: inactive; SMARCA2 conf: 18; GAL4-VP16 Luc: 13

How did CC[C@H](C)C(=O)O[C@H]1CCC=C2C=C[C@H](C)[C@H](CC[C@@H]3C[C@@H](O)CC(=O)O3)[C@H]21 do in these assays?
hgDAF12 agonist: inactive; SMARCA2 activ: 11; DAX1 inh-1: inactive; DAX1 inh-2: 3.9; ssDAF-12 act: inactive; hcDAF-12 act: inactive; SMARCA2 conf: inactive; GAL4-VP16 Luc: inactive

What do the screens show for `CCOC(=O)c1c(NC(=O)C(NCCN(C)C)c2ccccc2)sc2c1CCCC2` (stereo unspecified)?
hgDAF12 agonist: inactive; SMARCA2 activ: 13; DAX1 inh-1: inactive; DAX1 inh-2: inactive; ssDAF-12 act: inactive; hcDAF-12 act: inactive; SMARCA2 conf: inactive; GAL4-VP16 Luc: inactive

Results for CCC(C)NCC(=O)Nc1ccc(-c2nc3cc(NC(=O)CNC(C)CC)ccc3o2)cc1 (stereo unspecified) ?
hgDAF12 agonist: inactive; SMARCA2 activ: inactive; DAX1 inh-1: inactive; DAX1 inh-2: inactive; ssDAF-12 act: inactive; hcDAF-12 act: inactive

What do the screens show for `Nc1[nH]c(C(=O)c2ccccc2)c(-c2ccccc2Br)c1C(=O)NCc1ccc(-c2ccccc2)cc1`?
hgDAF12 agonist: inactive; SMARCA2 activ: inactive; DAX1 inh-2: inactive; ssDAF-12 act: inactive; hcDAF-12 act: inactive

How did COc1c(-c2ccc(O)cc2)oc2cc(O)cc(O)c2c1=O do in these assays?
hgDAF12 agonist: inactive; SMARCA2 activ: inactive; DAX1 inh-1: inactive; DAX1 inh-2: inactive; ssDAF-12 act: inactive; hcDAF-12 act: inactive

What do the screens show for `O=C(Nc1cccc([N+](=O)[O-])c1)Nc1ccc2c(c1)CCC2`?
hgDAF12 agonist: inactive; SMARCA2 activ: inactive; DAX1 inh-1: inactive; DAX1 inh-2: inactive; ssDAF-12 act: inactive; hcDAF-12 act: inactive

Results for CN(C)/N=C/C=C1\CCC/C(=C/c2cccs2)C1=O ?
hgDAF12 agonist: 12.1; SMARCA2 activ: 8.3; DAX1 inh-1: 4.4; DAX1 inh-2: inactive; ssDAF-12 act: inactive; hcDAF-12 act: inactive; SMARCA2 conf: inactive; GAL4-VP16 Luc: 5.3

How did Cc1nn(C(C)(C)C)c(C)c1/C=N/OC(=O)Nc1ccc(Cl)c(Cl)c1 do in these assays?
hgDAF12 agonist: inactive; SMARCA2 activ: inactive; DAX1 inh-1: inactive; DAX1 inh-2: inactive; ssDAF-12 act: inactive; hcDAF-12 act: inactive

How did Cc1ccc(C(=O)CCNc2ccc(Br)cc2)o1 do in these assays?
hgDAF12 agonist: inactive; SMARCA2 activ: inactive; DAX1 inh-1: inactive; DAX1 inh-2: inactive; ssDAF-12 act: inactive; hcDAF-12 act: inactive

Results for NC(=O)c1ccc(-c2ncc(-c3ccccc3)o2)cc1 ?
hgDAF12 agonist: inactive; SMARCA2 activ: 18.3; DAX1 inh-1: inactive; DAX1 inh-2: inactive; ssDAF-12 act: inactive; hcDAF-12 act: inactive; SMARCA2 conf: 17.4; GAL4-VP16 Luc: 11.0
